This note sets out measurements from PubChem BioAssay AID651692 (Broad Institute, 2012).

Potency and affinity values are given separately. Active and inactive are the calls of the source.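 How the source made its calls: active means fitted half-maximal concentration for loss of cell signal no higher than twice the top valid tested concentration; inconclusive means flat curve at 30 to 70% inhibition, or poor fit; inactive means flat within 30%, signal rise, or potency above limit.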

The nature of the assay: MDA-MB-231 cell growth inhibition, dose response, cytotoxicity control for RAD54 inhibitor project, CellTiter-Glo luminescence, cherry-pick (AID 651692).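 Further: more negative values mean stronger loss of viable cell signal.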 To be noted: MDA-MB-231 viability, 24 h; series mostly up to 26 µM.
Regarding `CCN(CC)CCCNc1nc2cc(OC)c(OC)cc2c2nc(-c3ccccc3)nn12`, the compound was called inactive.

As to `Cc1cccc2c1-c1sc(C(=O)NCCCN3CCCC(C)C3)cc1CO2` (stereo not drawn), the call was inactive. As for `CCCCN(CC)CCCNC(=S)Nc1ccc2nc(N3CCN(C)CC3)cc(C)c2c1`, the compound was called inactive. For `Cc1ccc(-c2nc(N3CCN(C)CC3)c3ccccc3n2)cc1`, the compound was called inactive. As for `O=C(Nc1nnc(COc2ccc(F)cc2)s1)c1ccco1`, the result was inactive. For `CN1CCN(c2ccc(CNC(=O)C3Cc4c(-c5ccc(Cl)cc5)ccnc4O3)cc2)CC1` (stereo not drawn), the outcome was inactive.

Take `CN1CCN(c2ccc(Nc3ccnc4cc(Cl)ccc34)cc2)CC1`: the compound was classed as inactive. Regarding `COc1cc2c3c(cccc3c1)C(=O)N(CCN1CCCC1)C2=O`, the outcome was inactive. On to `CC(=O)Nc1cc(-c2ccc(N3CCN(C)CC3)cc2)cn2c(-c3cccc(C(C)=O)c3)cnc12`, for which the compound was called inactive. In the case of `c1ccc(-c2nc(NCCCN3CCOCC3)c3ccccc3n2)cc1`, the compound was called inactive. Turning to `Oc1ccc(Nc2nc(N3CCCC3)c3ccccc3n2)cc1`, the call was inactive. As to `CCN1CCN(C(=S)Nc2ccc3nc(N4CCN(CC)CC4)cc(C)c3c2)CC1`, the call was inactive. Then `O=C(Nc1ccc(Nc2ccncc2)cc1)c1ccc(Nc2ccnc3ccc([N+](=O)[O-])cc23)cc1`, with “inactive”.

Regarding `CCCN(CCC)c1nc(-c2ccccn2)nc2ccccc12`, the outcome was inactive.

For `CCCCN(C)CCNC(=S)Nc1ccc2nc(N3CCN(CC)CC3)cc(C)c2c1`, the outcome was inactive. Take `CN(C)CCc1cc2c(c3c1ccc1ccccc13)OCO2`: the call was inactive. The same measure for `CCN(CC)CCNc1nc(SC)nc2sc3c(c12)CCN(C)C3`: “inactive”. For the compound `CCN1CCc2c(sc(NC(=O)c3ccc(C(=O)c4ccccc4)cc3)c2C(N)=O)C1`, the compound was classed as inactive.
